Compound activity (PubChem BioAssay)
VP16 counter – Gal4-VP16 reporter inhibition counter-screen; Drosophila S2 Gal4-VP16 UAS-luciferase, luminescence, 20 h; hit rate 3.5% among 310,000; Potency, µM (highest dose often 53.6 µM), for inactives: at the top dose activity, negative = inhibition, hits mostly inhibitors;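 note: Gal4-VP16 expression switched on by copper sulfate through the metallothionein promoter; potency is the fitted concentration of half-maximal effect; nearly all actives have a fitted effect of over 50% in size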
TrxR1 substrate – is turned over as a substrate by rat TrxR1; O89049; purified TrxR1 substrate turnover, NADPH consumption readout; Potency, µM (titrated, usually from 114 µM), for inactives: at the highest dose activity change, negative = substrate turnover; hit rate 0.01% among 390,000; note: potency is the fitted concentration of half-maximal effect; nearly all actives have a fitted effect of over 50% in size
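Rat TrxR1, dispensed at 90 nM, was prereduced with 400 uM NADPH (final) for 5 min at ~22 deg C, then incubated with compound 15 min before 400 uM selenite. A first-read NADPH fluorescence drop versus no-compound background flagged substrates.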
GALK inhibitor – blocks human galactokinase activity; P51570; Purified GALK, Kinase-Glo residual ATP luminescence; Potency, µM (top dose mostly 57.5 µM), inactives show at the top dose activity change, negative = inhibition, most hits filed as inhibitors; hit rate 0.007% among 270,000; AID 1868; note: potency is the fitted concentration of half-maximal effect
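5 nM enzyme, 35 uM ATP, 100 uM galactose, 20 mM HEPES pH8.0, 5 mM MgCl2; 1 h RT; residual ATP by Kinase-Glo Plus luminescence, qHTS format.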
FBPA coupling cs – coupling enzyme interference in Giardia aldolase counter-screen. coupling enzyme system counterscreen, AmpLite Red fluorescence. activity change, negative = inhibition, % at 58.2 µM, hits read low. hit rate 0.67% among 290,000; in the data active = activity change below about -30%
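Counterscreen lacking aldolase: glyceraldehyde-3-phosphate coupling-enzyme reagent preincubated 10 min at RT with compound (at 57.5 uM final), then substrate/coupling system with AmpLite Red added; fluorescence read at 525/598 nm after 20 min RT.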
TrxR1 inh – blocks rat thioredoxin reductase 1; recombinant rTrxR1, NADPH fluorescence consumption, selenite substrate; Potency, µM (doses to about 114 µM), for the others: at the highest dose activity change, negative = inhibition, hits mostly inhibitors; hit rate 1% among 390,000; AID 588453; note: potency is the fitted concentration of half-maximal effect; nearly all actives have a fitted effect of over 65% in size
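Rat TrxR1 (90 nM in the dispensed reagent) was pre-reduced with 400 uM NADPH for 5 min at room temperature, then incubated with compound for 15 min. After 400 uM selenite was added, NADPH fluorescence (Ex 340/Em 450 nm) was followed for 8 min.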
RORgamma inh – blocks mouse ROR gamma transcriptional activity | Potency, µM (titrated, usually from 53.6 µM), without a hit: at the top dose activity change, negative = inhibition, actives largely listed as inhibitors | Drosophila S2 Gal4-RORgamma UAS-luciferase reporter, 20 h | AID 2551 | hit rate 5.4% among 310,000 | P51450; note: potency is the fitted concentration of half-maximal effect; nearly all actives have a fitted effect of over 60% in size
Target sequence (P51450 whole entry, looked up, the tested form may be a part): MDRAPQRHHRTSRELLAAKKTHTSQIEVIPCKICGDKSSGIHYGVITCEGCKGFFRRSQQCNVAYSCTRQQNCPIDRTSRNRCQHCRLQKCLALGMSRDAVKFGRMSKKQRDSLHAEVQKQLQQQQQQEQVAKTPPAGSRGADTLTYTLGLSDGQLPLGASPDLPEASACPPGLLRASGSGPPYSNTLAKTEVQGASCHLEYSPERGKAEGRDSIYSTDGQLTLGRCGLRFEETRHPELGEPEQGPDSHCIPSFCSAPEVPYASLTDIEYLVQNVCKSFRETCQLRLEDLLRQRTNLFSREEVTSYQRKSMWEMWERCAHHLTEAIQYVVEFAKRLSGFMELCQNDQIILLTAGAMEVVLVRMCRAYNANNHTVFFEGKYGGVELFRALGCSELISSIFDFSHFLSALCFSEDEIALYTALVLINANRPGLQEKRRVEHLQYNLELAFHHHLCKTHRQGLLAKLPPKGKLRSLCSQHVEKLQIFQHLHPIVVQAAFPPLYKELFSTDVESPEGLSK
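ROR gamma transcriptional activity was tracked as Gal4-UAS luciferase output in stably transfected Drosophila Schneider cells, with compound added 1 hr before 700 uM copper sulfate induction and a 20 hr ambient-temperature incubation.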
Active calls of the source: *; ? = inconclusive; . = no result given; [ ] = another dose, or the depositor's remark. Only some compounds are listed: those with a hit (about 5.9% of all), similar ones and a draw of the others. Unless noted, calls come from the whole dose curve; as a rule, active = well fitted curve in the direction sought with a large enough effect; inconclusive = small, poorly fitted or top-dose-only effect, or another doubt; inactive = no such curve, though single readings can be large; an effect the other way counts as inactive or inconclusive. % is set by controls: 0 for no effect and ±100 for the full control effect.

SMILES	VP16 counter	TrxR1 substrate	GALK inhibitor	FBPA coupling cs	TrxR1 inh	RORgamma inh
CC(NC(=S)NCc1ccccc1)C12CC3CC(CC(C3)C1)C2 (stereo not given)	?	4%[57.1 µM]	1%	-4	5%[57.1 µM]	2.8µM*
COc1cc(C2SC[C@H]3C(=O)N(c4ccccc4)C(=O)N23)cc(OC)c1OC (stereo not given in full)	.	-2%	.	.	79µM*	.
Cc1ccccc1-c1nnn(CC(=O)N2CCN(C(=O)c3ccco3)CC2)n1	.	-4%	.	.	-15%	.
Cc1cccc(N2C(=O)CC(Sc3nc(C)cc(C)n3)C2=O)c1 (stereo not given)	3%	2%	0%	5	?	-2%
O=C(/C=C/c1ccco1)Nc1ccc(C(=O)N2CCOCC2)cc1	5%	-10%	3%	2	40µM*	8%
O=C(Nc1nnc(-c2ccco2)o1)c1ccc(Cl)cc1	0.63µM*	3%[57.1 µM]	-2%	0	27%[57.1 µM]	0.35µM*
Cc1cccc(C(=O)Nc2ccccc2SCc2cc(=O)c3cccc(C)c3[nH]2)c1	.	1%[57.1 µM]	.	.	32%[57.1 µM]	.
C/C(=C\C(=O)c1ccc(Br)cc1)Nc1ccc(Cl)cc1	11µM*	-8%[57.1 µM]	.	-4	11%[57.1 µM]	7.1µM*
CC(=O)NC1=C(N(C)C2CCS(=O)(=O)C2)C(=O)c2ccccc2C1=O (stereo not given)	7.9µM*	6%[57.1 µM]	2%	-70*	-43%	2.5µM*
COc1ccc(NC(=O)C2C3C=CC(C3)C2C(=O)NCc2ccco2)cc1 (stereo not given)	15%	6%[57.1 µM]	-2%	3	-27%[57.1 µM]	28%
Cc1ccc(S(=O)(=O)N2CCN(S(=O)(=O)N(C)C)CC2)c(C)c1	-5%	-2%	-2%	7	-5%	35%
CCOC(=O)c1c(-c2ccccc2)csc1NC(=O)CCN1C(=O)c2ccccc2C1=O	-5%	-2%	0%	0	7%	25%
O=C1OCCC1Sc1nnc(-c2ccc(O)cc2)o1 (stereo not given)	2%	7%	-1%	4	-55%	15%
CSc1nnc(-c2cc3c(s2)-c2ccccc2CC3)o1	-30%	237%[57.1 µM]	-1%	1	55%[57.1 µM]	1.3µM*
O=C(N/N=C/c1ccccn1)c1ccc([N+](=O)[O-])cc1	-13%	-11%[57.1 µM]	0%	-4	24%[57.1 µM]	1%
Cc1ccc(/C=N/N=C2/NC(=O)CS2)o1	?	-11%	9%	2	1%	13µM*
Cn1cc(C(F)(F)F)nc1-c1ccc(OCC(O)CNCCOc2ccc(O)c(C(N)=O)c2)cc1 (stereo not given)	-7%	6%[57.1 µM]	-1%	-3	-5%[57.1 µM]	-4%
C/C(=N\NC(=O)c1cc(Br)ccc1O)c1ccccn1	0.28µM*	10%	2%	1	14%	0.4µM*
O=C(Cc1ccccc1)NCC1CCCO1 (stereo not given)	-7%	9%	1%	2	9%	-34%
CCCCCCCCCCCCOC(=O)N1CCN(/[N+]([O-])=N/Oc2ccc([N+](=O)[O-])cc2[N+](C)=O)CC1	.	-7%[0.457 µM]	.	.	50µM*	.
CCC(C)[C@H]1CNC(=S)N1CCc1cccc2ccccc12 (stereo not given in full)	4.5µM*	-5%	-1%	10	-19%	2.5µM*
O=C(NCCNCc1ccccn1)c1ccco1	-5%	1%[57.1 µM]	-1%	-3	15%[57.1 µM]	9%
O=C(Nc1nnc(CSCc2ccccc2F)s1)c1cccc([N+](=O)[O-])c1	5µM*	-2%	-2%	-16	16%	4.5µM*
CCn1c(-c2cc(-c3ccc(OC(C)C)cc3)nc3ccccc23)n[nH]c1=S	?	50%[57.1 µM]	-2%	-3	30%[57.1 µM]	13µM*
CCn1c(O)c(N=Nc2ccc3ccccc3n2)c2ccccc21	3%	2%	2%	-4	18%	?
O=C(NC(=S)NNC(=O)c1ccccc1O)c1cccnc1	-1%	-6%[57.1 µM]	0%	-1	?	-37%
Nc1nc2n(n1)C(c1cccs1)CC(c1ccccc1)N2 (stereo not given)	-18%	6%	0%	1	-5%	13µM*
